In PubChem BioAssay:
Calls of active or inactive are those of the source.
Note: test concentration not given here.

Assay: JC-1 mitochondrial signal, unstimulated MM1S myeloma – cell-based, JC-1 fluorescence, 24 h, 100 nL compound, profiling panel (AID 1170)
Conditions: MM1S mitochondrial potential, higher = more signal
In the case of CCCCCCc1nc(-c2ccc(-c3ccc(Cl)c(Cl)c3)o2)cc2c1[Si](C(C)C)(C(C)C)OC2, the z-score is reported as -1.23.
Work on CCOC(=O)C1=CC[C@@H](c2ccccc2)N(S(=O)(=O)c2ccc(C)cc2)[C@H]1c1ccccc1I yielded a z-score of -1.16.
For COC(=O)[C@]1(Cc2ccccc2)N=C(c2ccc(OCCCO)cc2)O[C@@H]1c1ccccc1CN=[N+]=[N-], the z-score was -1.34.
CC(C)=CCCC=C(C)C(O)C1C=CC2C(=O)N(c3ccccc3)C(=O)C2N1Nc1ccc(C#N)cc1 (stereo not given) gave a z-score of -1.29.
For CCOC(=O)C[C@H]1[C@H](OC(=O)c2ccccc2-c2ccccc2)[C@@H](NC(=O)C2CCCCC2)c2cc(OCCCO)ccc2N1C(=O)c1ccc2ccccc2n1, the z-score was -0.621.

Assay: resazurin metabolic signal in A549 cells – cell-based, resazurin fluorescence, 24 h, PK04 Diversity Set, profiling panel (AID 1171)
Conditions: A549 viability, higher = more signal, called active from +8 up or from −8 down
In the case of O=C1N(Cc2ccccc2)c2ccccc2C[C@@]12COC(c1ccc(OCCCO)cc1)=N2, the z-score is reported as 1.41 (inactive).
With COc1ccc([Si](C)(C)[C@H]2[C@H](CC(=O)N3Cc4ccccc4C[C@H]3CO)O[C@@]3(C(=O)N(c4ccccc4)c4ccccc43)[C@@H]2C)cc1 the z-score was 0.698 (inactive).
With C=C(COC)/C(=C/C[C@@H](OC(C)=O)c1ccccc1OCCO)c1cnc2ccccc2c1 the z-score was -1.69 (inactive).
With O=C(NCc1ccccc1)[C@@H]1c2ccccc2C(=O)N(Cc2cc(C(F)(F)F)cc(C(F)(F)F)c2)[C@H]1c1ccc(CO)cc1 the z-score was -0.281 (inactive).
In the case of COCCOC(=O)N1C(=O)[C@@]2(c3cc(C#CCNC(N)=O)ccc31)[C@H](C(=O)Nc1nc3ccccc3s1)[C@H]1C(=O)O[C@H](c3ccccc3)[C@H](c3ccccc3)N1[C@@H]2c1ccccc1OCCO, the z-score is reported as -1.29 (inactive).
